# Data taken from PubChem BioAssay AID1566 (Sanford-Burnham Center for Chemical Genomics, 2009).
# The whole screen tested about 290,000 compounds, of which about 1,800 (0.62%) were called active. The sample as a whole holds a higher share of actives than the screen did. Values without a mark were called inactive. Cut-off read from the data, not from the text of the source: active = inhibition above about 50%; inactive = the rest.
# Test: inhibition of NOD2-driven NF-kB reporter – cell-based, luminescence, uHTS, HEK293 (AID 1566)
# Conditions: HEK293 NOD2/NF-kB luciferase reporter, at 4 µM, active compounds read high
row,SMILES,inhibition
1,O=C(N/N=C/c1ccco1)c1cccc(NC(=O)c2cccc(Cl)c2)c1,12.2%
2,COCCCN=C1NN=C(c2cc(C)n(Cc3ccccc3Cl)c2C)CS1,-30.7%
3,O=C(O)c1ccc(/C=C2\CCCc3c2nc2ccccc2c3C(=O)O)cc1,8.2%
4,Cn1ccnc1C(=O)c1ccc(S(=O)(=O)N2CCCC2)cc1,14.8%
5,O=[N+]([O-])c1ccc(N2CCN(c3ccc(Cl)nn3)CC2)c(Cl)c1,-52.2%
6,OCC[C@@H]1C[C@H](O)[C@@H](O)[C@]2(Cc3ccccc3CCO2)O1,-4.1%
7,O=S(=O)(Nc1nc2ccccc2nc1Nc1cccc(S(=O)(=O)N2CCCCC2)c1)c1ccccc1,55.5% (active)
8,Cc1nc(SCc2ccc(F)cc2)c2oc3ccccc3c2n1,11.8%
9,Cc1nnc(SCc2nnc(-c3ccc(Cl)cc3)o2)n1-c1ccccc1,-2.6%
10,CCN(CC)c1ccc2cc(NC(=O)CCC(=O)O)c(=O)oc2c1,57.1% (active)
11,Cc1ccc(C(=O)Nc2cnc3ccccc3c2)cc1,54.2% (active)
12,CCN(CC)CCn1c(=S)[nH]c2ccc(Br)cc2c1=O,7.1%
13,COc1ccc(Nc2cc(Sc3ccc(OC)cc3)ncn2)cc1,55.2% (active)
14,COc1ccccc1NCC(=O)N/N=C/c1c(O)ccc2ccccc12,25%
15,CCc1ccc(NC(=S)N(Cc2cccnc2)Cc2ccco2)cc1,6.5%
16,Oc1ccc(N=Nc2ccc3c(c2)OCCO3)c2ncccc12,-8.2%
17,Cc1ccc2c(C)c(C(=O)Nc3c(C)n(C)n(-c4ccccc4)c3=O)oc2c1C,22.4%
18,CCCCc1ccc(NC(=S)NCCc2ccc(S(N)(=O)=O)cc2)cc1,24.9%
19,CC(C)(C)N=C1NN=C(c2ccc(Cl)cc2)CS1,-99%
20,COc1ccc(-c2nn(-c3ccccc3)cc2/C=N/O)cc1,9.4%
21,O=C(Nc1ccc2c(c1)OCO2)C1CCN(Cc2cc3c(cc2O)OCO3)CC1,1.5%
22,Cc1cccc(-c2cc3c(N=O)c4ccccc4c-3n[nH]2)c1,-162%
23,Cc1nc2ccc(NC(=O)c3ccc(Cl)c(S(=O)(=O)N(C)c4ccccc4)c3)cc2s1,38.6%
24,C=CCn1c(O)c(C=Nc2ccc(CN3CCCCC3)cc2)c(=O)[nH]c1=S,25.5%

row,SMILES,inhibition
1,COc1ccc2c(c1)N(C(=O)CN1C(=O)C3CCCCC3C1=O)C(C)(C)C=C2C (stereo not given),-4.7%
2,CCCN1C=CC(=C2C(=O)c3ccccc3C2=O)C=C1,83.7% (active)
3,CC(=O)Nc1ccc(S(=O)(=O)N2CCN(CC(=O)NC3CCCC3)CC2)cc1,-8.9%
4,Cc1ccc(C)c(S(=O)(=O)N2CCCOC2CNC(=O)C(=O)NCc2ccncc2)c1 (stereo not given),11.8%
5,Cc1oc(-c2ccc3c(c2)OCCO3)cc1C(=O)NCC(=O)O,18%
6,CC(C)CNC(=O)CN(c1ccccc1)S(=O)(=O)c1ccccc1[N+](=O)[O-],-10.6%
7,Cc1cc(/C=C2/C(=O)NN(c3ccccc3)C2=O)c(C)n1-c1cccc(O)c1,-42.2%
8,Cc1cc(CNC(=O)c2cccc([N+](=O)[O-])c2C)c2ccccc2n1,31.5%
9,COc1ccc(/C=N/n2c(C)nc3ccccc3c2=O)cc1,-11.4%
10,O=C(O)c1cccc(NC(=S)N/N=C/c2ccccc2OCc2ccc(Br)cc2)c1,0.3%
11,Cc1ccc(NC(=O)C2SC(=Nc3ccccc3)C(C(=O)Nc3ccc(Cl)cc3)=C2N)cc1 (stereo not given),-14.9%
12,CCOC(=O)C1CCN(C(=O)CS(=O)(=O)Cc2nc(-c3ccccc3Cl)oc2C)CC1,17.3%
13,Cc1c(OCC(=O)NC(Cc2ccc(Cl)cc2)C(=O)O)ccc2c3c(c(=O)oc12)CCCC3 (stereo not given),7.1%
14,CCOC(=O)C1=C2c3ccc4ccccc4c3CC(C)(C)N2C(=O)C1=O,17.7%
15,Cc1ccc2nc(NC(=O)c3ccccn3)sc2c1,76.3% (active)
16,Cc1ccc(C(=O)NC(=S)Nc2ccc(N3CCOCC3)cc2)cc1C,50.7% (active)
17,COc1ccccc1NC(=O)c1sc2nc(N3CCOCC3)c3c(c2c1N)CCCC3,50% (active)
18,Cc1ccc(C(=O)Nc2nnc(S(=O)(=O)N3CCCCCC3)s2)cc1,4.6%
19,C=CCNC(=S)NNC(=O)COc1ccc2cc(Br)ccc2c1,-39.9%
20,O=C(/C=C/c1ccccc1)NC(=S)Nc1ccccc1O,0.9%
21,CCS(=O)(=O)N1CCN=C1SCc1cccc(F)c1,8.5%
22,O=C(CSc1nn(-c2ccc(F)cc2)c(=S)s1)N1CCN(C(=O)c2ccco2)CC1,4.8%
23,Cc1cc(C)n2nc(SCC(=O)c3ccccc3)nc2n1,-15.3%
24,COc1cccc(N(CC(=O)NC2CCCC2)C(=O)CCC(=O)Nc2cc(C)on2)c1,2.5%

row,SMILES,inhibition
1,Cc1cc(C(=O)N/N=C/c2ccc([N+](=O)[O-])o2)c(C)o1,35.5%
2,C=CCc1ccccc1OCC(=O)O,-5.4%
3,COc1ccc(NC(=O)c2ccc3c(c2)NC(=O)CS3)cc1S(=O)(=O)Nc1ccc(Br)cc1,3.4%
4,CCOC(=O)c1c(-c2ccccc2)csc1NC(=O)CSc1nnnn1C,12.2%
5,COc1ccc(C(=O)NC(=S)Nc2ccc(N3CCOCC3)cc2)cc1Cl,13.8%
6,COc1ccccc1CNC(=O)C1CC(c2c(Cl)cccc2Cl)=NO1 (stereo not given),8.6%
7,Cc1ccc(/C=C(/NC(=O)c2ccccc2)C(=O)NC(Cc2c[nH]c3ccccc23)C(=O)O)cc1 (stereo not given),9.4%
8,Cc1cc(C(=O)COC(=O)c2cccnc2Cl)c(C)n1CC1CCCO1 (stereo not given),55.8% (active)
9,Cc1cc(C)nc(SCC(=O)Nc2ccnc3ccccc23)n1,50.5% (active)
10,CC(=O)Nc1cccc(S(=O)(=O)N2CCCCCC2)c1,2.3%
11,CC(O)c1cccc(NC(=O)CCC(=O)O)c1 (stereo not given),0.6%
12,COc1ccccc1N1CCN(C(=O)C2CCN(S(=O)(=O)c3ccc4c(c3)CC(C)N4C(=O)C3CC3)CC2)CC1 (stereo not given),27%
13,CC(=O)c1cccc(NCC(=O)c2ccc(C)c([N+](=O)[O-])c2)c1,15.7%
14,COc1ccc(O)c(-c2[nH]ncc2C(=O)c2ccccc2C)c1,5.8%
15,COc1ccccc1OCc1nnc(SCC(=O)N2CCCC2)o1,4.2%
16,O=C(Oc1cccc2cccnc12)c1cccc([N+](=O)[O-])c1,11.2%
17,CCOc1ccc(C(=O)CSCC(=O)O)cc1,6.2%
18,Nc1cc(=O)[nH]c(SCc2ccccc2Cl)n1,23.4%
19,CN1C(=O)/C(=C\c2ccccc2F)Sc2ccc(C(=O)NC3CCN(Cc4ccccc4)CC3)cc21,58.2% (active)
20,Cc1cc(C=C2C(=O)CCCC2=O)c(C)n1-c1ccccc1,1.8%
21,CC(=O)O/N=C/c1c(Cl)n(C)c2ccccc12,-6.2%
22,S=C(NCc1ccccc1)NN1CCOCC1,1.7%
23,COc1ccc(C(CC(=O)N2CCCC2)C(C)C)cc1 (stereo not given),-6.1%
24,C=CCn1c(SCC(=O)Nc2ccc(-c3nc4ccc(C)cc4s3)cc2)nnc1-c1ccccc1,-69.8%

row,SMILES,inhibition
1,O=C(O)/C=C/c1ccc(OCc2cccc(F)c2)cc1,-4.9%
2,Cc1ncc(CO)c(CNc2ccc(Oc3ccccc3)cc2)c1O,50.4% (active)
3,Cc1c(CCC(=O)O)c(=O)oc2c(C)c(OCc3cc4c(cc3Cl)OCO4)ccc12,35%
4,N[C@@H](CO)c1nnc([C@H](CC(=O)O)NC(=O)C2CCNCC2)o1,-3.6%
5,CC(=O)Nc1c(-c2ccc(F)cc2)nc2ccccn12,-10.8%
6,COc1ccc(S(=O)(=O)N(CC(=O)NCc2ccccn2)Cc2ccccc2)cc1,-13.2%
7,C=C(C)COc1ccc(-c2nc(N)nc(C)c2-c2ccc(OC)cc2)c(O)c1,20.5%
8,CCc1noc(C)c1C(=O)OCC(=O)NC(=O)c1ccccc1,2.8%
9,COc1ccccc1CCNC(=O)Nc1cccc([N+](=O)[O-])c1,13.6%
10,O=C(CCCN1C(=O)c2ccccc2C1=O)NCCC1=CCCCC1,5.4%
11,Cc1cccc(NS(=O)(=O)c2ccc(NC(=O)N3CCCCC3)cc2)c1,33.7%
12,O=c1c2ccccc2cnn1-c1nc2ccccc2[nH]1,87.6% (active)
13,COc1ccc(-c2cn3c(C)c(C(=O)N4CCN(c5ccccc5F)CC4)sc3n2)cc1,25.5%
14,COc1cc(/C=C/C(=O)O)ccc1OCc1ccccc1C#N,18%
15,O=C(Nc1nc2cc3c(cc2s1)OCCO3)c1cccc(N2C(=O)CCC2=O)c1,-37.4%
16,CC(=O)Nc1ccc(NC(=O)CN(C)S(=O)(=O)c2ccc3ccccc3c2)cc1,-3.2%
17,COc1cc(/C=C2\COC/C(=C\c3ccc(O)c(OC)c3)C2=O)ccc1O,2%
18,CCCc1n(CC(O)COCC2CC=CCC2)c2ccccc2[n+]1C (stereo not given),5.7%
19,COc1ccc(S(=O)(=O)Nc2cc(OC)c(NC(=O)c3ccco3)cc2OC)cc1,19.5%
20,CC1CCN(C(=S)c2cn(Cc3ccccc3F)c3ccccc23)CC1,10.5%
21,O=C(Nc1cc(S(=O)(=O)N2CCCC2)ccc1OCC(F)(F)F)c1ccccc1F,6.6%
22,S=C(NCc1cccnc1)Nc1cccc2ccccc12,-6.2%
23,Cc1cc(NC(=O)CN(C)S(=O)(=O)c2cccc(Cl)c2)no1,0.9%
